Experimental findings from PubChem BioAssay (EPA / NIEHS) are described below.

Read-out in assay [1]: Tissue plasminogen activator (tPA), PLAT (gene 5327)
Briefly: BSK_BE3C_tPA: BioMAP Diversity Plus: BE3C Assay for Tissue plasminogen activator (tPA) Biomarker Activity (AID 2283041).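 For outcome: tPA level quantified by ELISA one day after compound addition.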 As to conditions: primary human bronchial epithelial cells; actives raise or lower the signal. The method in brief:
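ELISA read-out of tPA on human primary bronchial epithelial cells, 24 h post-dosing; bidirectional fit vs DMSO negative control/baseline.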

Read-out in assay [2]: Interleukin-8 (IL8), CXCL8 (gene 3576)
The assay can be described thus: BSK_CASM3C_IL8: BioMAP Diversity Plus: CASM3C Assay for Interleukin-8 (IL8) Biomarker Activity (AID 2283042).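 Note: IL-8 protein level quantified by ELISA.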 As to conditions: primary human coronary artery smooth muscle cells; actives raise or lower the signal.

Read-out in assay [3]: Human Leukocyte Antigen - DR isotype (HLADR), HLA-DRA (gene 3122)
Briefly: BSK_CASM3C_HLADR: BioMAP Diversity Plus: CASM3C Assay for Human Leukocyte Antigen - DR isotype (HLADR) Biomarker Activity (AID 2283043).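 Note: cell-surface HLA-DR protein level quantified by ELISA.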 As to conditions: primary human coronary artery smooth muscle cells; actives raise or lower the signal.

Read-out in assay [4]: Macrophage colony-stimulating factor (MCSF), CSF1 (gene 1435)
The assay can be described thus: BSK_CASM3C_MCSF: BioMAP Diversity Plus: CASM3C Assay for Macrophage colony-stimulating factor (MCSF) Biomarker Activity (AID 2283044).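 Note: M-CSF protein amount quantified by ELISA after 24 h exposure.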 The conditions noted are these: primary human coronary artery smooth muscle cells; actives raise or lower the signal.

Read-out in assay [5]: Low-density lipoprotein receptor (LDLR), LDLR (gene 3949)
The assay can be described thus: BSK_CASM3C_LDLR: BioMAP Diversity Plus: CASM3C Assay for Low-density lipoprotein receptor (LDLR) Biomarker Activity (AID 2283045).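 Note: LDLR protein level on the cell surface quantified by ELISA.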 As to conditions: primary human coronary artery smooth muscle cells; actives raise or lower the signal.

Read-out in assay [6]: Monocyte Chemoattractant Protein-1 (MCP1), CCL2 (gene 6347)
Briefly: BSK_CASM3C_MCP1: BioMAP Diversity Plus: CASM3C Assay for Monocyte Chemoattractant Protein-1 (MCP1) Biomarker Activity (AID 2283046).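 Note: MCP-1 level quantified by ELISA 24 h after dosing.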 The conditions noted are these: primary human coronary artery smooth muscle cells; actives raise or lower the signal.

Assay [7] can be described thus: BSK_CASM3C_Proliferation: Cell Proliferation Assessment in the BioMAP Diversity Plus: CASM3C Assay (AID 2283047).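 Note: sulforhodamine B total protein stain as relative cell number at 560 nm; sub-confluent cells exposed 48 h before staining; fitted both ways against DMSO so gain or loss of cell number.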 The conditions noted are these: primary human coronary artery smooth muscle cells.
Read-out in assay [8]: Monokine induced gamma interferon (MIG), CXCL9 (gene 4283)
The assay can be described thus: BSK_CASM3C_MIG: BioMAP Diversity Plus: CASM3C Assay for Monokine induced gamma interferon (MIG) Biomarker Activity (AID 2283048).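 Note: MIG protein level measured by ELISA.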 As to conditions: primary human coronary artery smooth muscle cells; actives raise or lower the signal.

Read-out in assay [9]: serum amyloid A (SAA), SAA1 (gene 6288)
The assay can be described thus: BSK_CASM3C_SAA: BioMAP Diversity Plus: CASM3C Assay for serum amyloid A (SAA) Biomarker Activity (AID 2283049).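 Note: SAA protein level quantified by ELISA.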 The conditions noted are these: primary human coronary artery smooth muscle cells; actives raise or lower the signal.

A short description of assay [10]: BSK_CASM3C_SRB: Viability Assessment in the BioMAP Diversity Plus: CASM3C Assay (AID 2283050).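 Note: total protein by SRB staining as cytotoxicity measure in parallel cultures; cells exposed to compound for 24 h.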 As to conditions: primary human coronary artery smooth muscle cells.

Active and inactive are the calls of the source. Rule for the calls: active = hit-call score of the fitted dose curve at least 0.9, where 1 is the maximum; inactive = score below 0.9.

In the case of `CCCSP(=O)(OCC)SCCC`, the outcome in assay [1], in [2], in [3], in assay [4], in assay [5] and in [6] was inactive. Besides, the result in [7], in assay [8], in assay [9] and in assay [10] was inactive.
On to `Nc1nc(N)nc(NC2CC2)n1`, for which the result in [1], in assay [2], in [3], in assay [4], in assay [5] and in [6] was inactive. Moreover, the outcome in assay [7], in assay [8], in assay [9] and in assay [10] was inactive.
As to `C[Si](Cn1cncn1)(c1ccc(F)cc1)c1ccc(F)cc1`, the result in [1], in assay [2], in [3], in [4], in assay [5] and in assay [6] was inactive. Moreover, the result in assay [7], in assay [8], in [9] and in assay [10] was inactive.
With `CC(C1CC1)C(O)(Cn1cncn1)c1ccc(Cl)cc1` (stereo not given), the outcome in assay [1], in [2], in assay [3], in assay [4], in assay [5] and in [6] was inactive. The result in assay [7], in assay [8], in assay [9] and in assay [10] was inactive.
For `CCc1cccc(C)c1N(C(=O)CCl)C(C)COC` (stereo not given), the outcome in assay [1], in assay [2], in assay [3], in assay [4], in assay [5] and in [6] was inactive. Moreover, the outcome in assay [7], in [8], in [9] and in [10] was inactive.
Turning to `O=C(O)c1cc(Oc2ccc(C(F)(F)F)cc2Cl)ccc1[N+](=O)[O-]`, the result in assay [1], in assay [2], in assay [3], in assay [4], in assay [5] and in assay [6] was inactive. For the same molecule, the outcome in assay [7], in assay [8], in assay [9] and in assay [10] was inactive.
Consider `CON=C(C(=O)OC)c1ccccc1CON=C(C)c1cccc(C(F)(F)F)c1`, for which the result in assay [1], in assay [2], in assay [3], in assay [4], in assay [5] and in assay [8] was inactive. Also, the result in assay [9] and in assay [10] was inactive. Besides, the AC50 in [6] is 2.68 µM (active); in assay [7], 8.75 µM (active).
With `CC(COc1ccc(Oc2ccccc2)cc1)Oc1ccccn1` (stereo not given), the outcome in assay [1], in assay [2], in assay [3], in [4], in assay [5] and in assay [6] was inactive. Moreover, the outcome in assay [8], in assay [9] and in assay [10] was inactive. The AC50 in assay [7] was 31.8 µM (active).
Turning to `CCCSP(=O)(OCC)Oc1ccc(Br)cc1Cl` (stereo not given), the values for the AC50 in [1] and in [7] were 13.4 µM (active) and 32.1 µM (active), respectively. Further, the outcome in [2], in assay [3], in assay [4], in assay [5], in assay [6] and in assay [8] was inactive. Besides, the result in assay [9] and in [10] was inactive.
Turning to `CCNc1nc(Cl)nc(NC(C)(C)C#N)n1`, the outcome in assay [1], in [2], in assay [4], in assay [5], in assay [6] and in assay [7] was inactive. The result in assay [8], in assay [9] and in assay [10] was inactive. The AC50 in [3] was 9.89 µM (active).
On to `COP(=O)(NC(C)=O)SC` (stereo not given), for which the outcome in assay [1], in assay [2], in assay [3], in [4], in assay [5] and in assay [6] was inactive. Moreover, the outcome in [7], in [8], in assay [9] and in assay [10] was inactive.
For `CCCCSP(=O)(SCCCC)SCCCC`, the result in assay [1], in assay [2], in [3], in [5], in [6] and in assay [8] was inactive. Also, the outcome in [9] was inactive. Also, the results for the AC50 in [4], in [7] and in [10] were 29.4 µM (active), 36.8 µM (active) and 31.7 µM (active), respectively.
Turning to `CCOC(=O)CC(SP(=O)(OC)OC)C(=O)OCC` (stereo not given), the outcome in [1], in assay [2], in assay [3], in [4], in assay [5] and in assay [6] was inactive. In addition, the outcome in [7], in assay [8], in assay [9] and in [10] was inactive.
As for `CNC(=O)ON=C(C)SC`, the outcome in assay [1], in [2], in assay [3], in assay [4], in assay [5] and in assay [6] was inactive. The outcome in assay [7], in assay [8], in assay [9] and in [10] was inactive.
As to `C[N+]1(C)CCCCC1`, the outcome in assay [1], in assay [2], in [3], in assay [4], in assay [5] and in [6] was inactive. Moreover, the outcome in [7], in assay [8], in [9] and in [10] was inactive.
With `CCOP(=S)(Oc1cnc(C(C)(C)C)nc1)OC(C)C` (stereo not given), the result in assay [1], in assay [2], in [3], in assay [4], in [5] and in assay [6] was inactive. Moreover, the result in assay [8], in [9] and in assay [10] was inactive. Moreover, in assay [7], the AC50 was 32.2 µM (active).
As to `CCOP(=O)(SC(C)CC)N1CCSC1=O` (stereo not given), the outcome in assay [1], in [2], in assay [3], in assay [4], in [5] and in assay [6] was inactive. Further, the outcome in assay [7], in [8], in assay [9] and in assay [10] was inactive.
Consider `CCC(=NOC/C=C/Cl)C1=C(O)CC(C2CCOCC2)CC1=O` (stereo not given), for which the result in assay [1], in assay [2], in assay [3], in [4], in [5] and in assay [6] was inactive. Further, the outcome in [7], in assay [8], in [9] and in [10] was inactive.

One may read the AC50 as the concentration giving half of the maximal activity seen.
